The whole screen tested about 330,000 compounds, of which about 2,600 (0.79%) were called active. This is one part of a sample in which actives are shown more often than they occur. A number with no mark means an inactive call.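 The calls were made as follows: active = mean ATP rescue above about 67%, or every replicate alone reaching that limit (limit read from the data, passing the limit was not always enough); inconclusive = no clear call, values can overlap the other calls; inactive = mean under the limit and some replicate under it.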

The nature of the experiment: protection of differentiated C2C12 cells from simvastatin – single point, plate reader, primary screen (AID 602340).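 Also: myotubes were challenged with 10 µM simvastatin during compound exposure.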 As to conditions: C2C12 myotubes + simvastatin, ATP luminescence, 48 h; at 7.49 µM; hits give high values; scaled: DMSO 0, geranylgeraniol control 100.
Regarding `C[C@@H]1CN([C@@H](C)CO)C(=O)c2cc(C#CC(C)(C)O)cnc2O[C@@H]1CN(C)C(=O)C1CCOCC1`, the rescue of ATP level was 16.9%.
With `CCCNC(=O)N1[C@H](CNC(C)=O)[C@@H](c2ccc(C3=CCCC3)cc2)[C@@H]1CO`, the rescue of ATP level is 17.7%.
On to `CCN(CC(=O)NC(=O)NCc1ccccc1)Cc1nc2ccccc2c(=O)[nH]1`, for which the rescue of ATP level was -7.59%.
`CCCC#Cc1ccc2c(c1)O[C@@H](CN(C)CC1CC1)[C@@H](C)CN([C@H](C)CO)S2(=O)=O`: the rescue of ATP level is 33.5%.
As to `C[C@@H]1CN([C@@H](C)CO)C(=O)c2cccc(NC(=O)Nc3ccc(F)cc3)c2O[C@@H]1CN(C)C(=O)Nc1ccccc1`, the rescue of ATP level was 7.96%.
As for `O=C(C[C@H]1CC[C@H]2[C@@H](COC[C@@H](O)CN2CC2CCOCC2)O1)NCc1ccc(Cl)cc1`, the rescue of ATP level was 7.95%.
On to `O=C(C[C@@H]1CC[C@@H]2[C@H](COC[C@H](O)CN2CC2CCOCC2)O1)NCC1CCCCC1`, for which the rescue of ATP level is 1.6%.
As to `CC=Cc1ccc2n(c1=O)C[C@H]1[C@H](CO)[C@@H](C(=O)NC3CCCC3)N(Cc3cccnc3)[C@@H]21` (mixture of isomers), the rescue of ATP level was -41.8%.
For the compound `C[C@@H]1CN([C@H](C)CO)C(=O)c2cccc(NS(=O)(=O)c3ccc(Cl)cc3)c2O[C@H]1CN(C)C(=O)NC1CCCCC1`, the rescue of ATP level is 36.6%.
Then `Cc1ccc(S(=O)(=O)NCCC(=O)Nc2ccc(C)c(Cl)c2)cc1C`, with 1.52%; and `CC(C)OCCCNC(=O)CN1C(=O)/C(=C/c2ccccc2F)Oc2ccccc21`, with -11.5%.
Then `CC(=O)N(C)C[C@H]1Oc2cc(C#CC3CC3)ccc2S(=O)(=O)N([C@H](C)CO)C[C@@H]1C`, with 9.57%; and `CC(C)NC(=O)Nc1ccc2c(c1)CC(=O)N([C@@H](C)CO)C[C@@H](C)[C@@H](CN(C)S(=O)(=O)c1ccccc1)O2`, with -17%; and `O=C(Nc1ccccc1)Oc1cccc2cccnc12`, with 101% (active).
In the case of `COCC(=O)Nc1ccc2c(c1)C(=O)N(C)[C@@H]1CC[C@H](CC(=O)NCC3CCCCC3)O[C@H]1CO2`, the rescue of ATP level was 13.3%.
As to `C/C=C/c1ccc2c(c1)O[C@@H](CN(C)C(=O)c1ccncc1)[C@@H](C)CN([C@H](C)CO)S2(=O)=O`, the rescue of ATP level was -3.45%.
For `CC(C)(C)OC(=O)Nc1ccc([C@@H](NC(=O)OC(C)(C)C)C(=O)OC(C)(C)C)cc1` the value was 83.1% (active); for `O=C(c1cc(-c2ccc(F)cc2)on1)N1CCN(c2ccc(F)cc2)CC1`, -7.85%.
`O=C(C[C@@H]1C=C[C@H](NC(=O)c2ccc3c(c2)OCO3)[C@H](CO)O1)NCc1ccc(Oc2ccccc2)cc1`: the rescue of ATP level was 8.65%.
As for `C[C@@H]1CN([C@@H](C)CO)C(=O)c2cccc(NC(=O)Nc3ccc(F)cc3)c2O[C@H]1CN(C)C(=O)Nc1ccc(F)cc1`, the rescue of ATP level is 18.2%.
With `CCCCOC(=O)Nc1sc2nc(C)cc(C)c2c1-n1cccc1`, the rescue of ATP level was 66.9% (active).
In the case of `CC(=O)c1c(C)n(-c2ccc(C)cc2)c2ccc(O)cc12`, the rescue of ATP level was -0.235%.
As for `O=C(NCC[C@@H]1CC[C@H](NC(=O)Nc2cc(F)ccc2F)[C@@H](CO)O1)Nc1ccc(Cl)cc1`, the rescue of ATP level is 2.28%.
As to `CCN(CC)Cc1csc2ccc(Br)cc12`, the rescue of ATP level is 100% (active).
Turning to `O=C(CN1CCN(c2nc(-c3ccccc3)cs2)CC1)NCc1ccc2c(c1)OCO2`, the rescue of ATP level is 124% (active).
For `OCCNc1nc(Nc2ccc(Cl)c(Cl)c2)nc2ccccc12` the value was -27.5%; for `COc1ccccc1-c1ccc2c(c1)O[C@@H](CN(C)CC1CCOCC1)[C@H](C)CN([C@@H](C)CO)S2(=O)=O`, -91.2%; for `O=C(C[C@H]1CC[C@@H](NC(=O)Nc2cc(F)ccc2F)[C@@H](CO)O1)NCc1ccncn1`, -2.36%.
For `CCCNC(=O)C[C@H]1C[C@@H]2c3cc(NC(=O)C4CCOCC4)ccc3O[C@@H]2[C@@H](CO)O1`, the rescue of ATP level is -1.71%.
Regarding `O=C(CSc1nc(-c2ccco2)cc(C(F)(F)F)n1)N1CCc2ccccc2C1`, the rescue of ATP level is 2.99%.
As for `COc1ccccc1NC(=O)N1C[C@H]2[C@@H](c3ccccc31)[C@H](CO)N2Cc1ccc2c(c1)OCO2`, the rescue of ATP level was 46.6%.
Turning to `CS(=O)(=O)c1ccc(C(=O)NNC(=O)c2cccs2)cc1`, the rescue of ATP level is 19.1%.
Regarding `CN(C)C(=O)[C@@H]1[C@@H](CO)[C@@H]2Cn3c(ccc(-c4ccccc4F)c3=O)[C@@H]2N1C(=O)C1CC1`, the rescue of ATP level was -6.7%.
Then `CC(OC(=O)c1ccc2noc(-c3ccccc3)c2c1)C(N)=O` (centres undefined), with 20.5%.
Regarding `COc1ccc2[nH]c(=O)c(CNc3ccc(C)c(C)c3)cc2c1`, the rescue of ATP level was 100% (active).
With `CO[C@@H]1CN(C)C(=O)c2cc(NS(=O)(=O)c3ccc(C)cc3)ccc2OC[C@H](C)N(Cc2nccs2)C[C@@H]1C`, the rescue of ATP level was 1.93%.
For `COCC(=O)Nc1ccc2c(c1)OC[C@H](C)NC[C@@H](C)[C@H](OC)CN(C)C2=O` the value was 7.72%; for `C[C@@H]1CN([C@H](C)CO)S(=O)(=O)c2ccc(C#CCC3CCCC3)cc2O[C@H]1CN(C)Cc1ccc(C(=O)O)cc1`, 3.68%.
For `CCOC(=O)CSc1nc2ccc(C)cc2[nH]1` the value was 11.3%.
As for `C[C@H](CO)N1C[C@H](C)[C@@H](CN(C)C(=O)Nc2ccccc2)Oc2ccc(N(C)C)cc2C1=O`, the rescue of ATP level is 4.49%.
As for `COc1ccc(OC)c2c(N)c(C#N)c(C(F)(F)C(F)(F)F)nc12`, the rescue of ATP level is 89.2% (active).
Consider `Cc1noc(C)c1NC(=O)N(C)C[C@@H]1Oc2ccc(NS(=O)(=O)c3ccc(F)cc3)cc2CC(=O)N([C@@H](C)CO)C[C@H]1C`, for which the rescue of ATP level was -7.19%.
Regarding `COC(=O)c1ccc(CN2C(=O)NC(c3ccccc3)(c3ccccc3)C2=O)o1`, the rescue of ATP level was 1.69%.
With `Oc1ccc(-c2onc3ccc(Cl)cc23)cc1`, the rescue of ATP level is 108% (active).
Then `Cc1ccc(-c2nc(CS(=O)(=O)CC(=O)NCc3ccc4c(c3)OCO4)c(C)o2)cc1`, with 28.8%.
Take `C/C=C/c1ccc2c(c1)O[C@@H](CN(C)CC1CCOCC1)[C@@H](C)CN([C@H](C)CO)S2(=O)=O`: the rescue of ATP level was 1.59%.
On to `O=C(NCCc1ccccc1)C1CC1`, for which the rescue of ATP level is 7.36%.
For the compound `CC(C)C#Cc1ccc2c(c1)O[C@@H](CN(C)C(=O)CN(C)C)[C@@H](C)CN([C@H](C)CO)S2(=O)=O`, the rescue of ATP level was -17.5%.
With `C[C@H](CO)N1C[C@H](C)[C@@H](CN(C)Cc2cccc(F)c2)Oc2cc(C#CC3CC3)ccc2S1(=O)=O`, the rescue of ATP level is -17.1%.

(Values after PubChem BioAssay AID602340 (Broad Institute, 2012).)
